DNMT1 block – inhibitors of human DNMT1; P26358; DNMT1 molecular beacon, Hinp1I cleavage, fluorescence; inhibition (reported as % activation of signal), % at 10 µM; 360,000 tested, 0.83% active; AID 588458; in the data active = inhibition above about 50%
UHRF1 MBD2 ctr – blocks human UHRF1 binding to methylated DNA. UHRF1 binding to methylated oligo, TR-FRET. inhibition, % at 4.4 µM. Q96T88. 370,000 tested, 0.75% active; in the data active = inhibition above about 21%;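 also: UHRF1 SRA domain binding a hemimethylated CpG hairpin DNA probe; 0% = median of test compound wells and 100% = reference inhibitor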
LEDGF integ inh – blocks HIV-1 LEDGF/p75-dependent DNA integration; inhibition, % at 3.7 µM; TR-FRET IN-LEDGF/p75 DNA integration, Eu/Cy5; 370,000 tested, 0.64% active;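 active = inhibition above the screen-wide mean plus 3 SD, cut at about 13% in these data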;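 also: signal is the Cy5 over europium emission ratio at 671 and 618 nm; 0% = plate median of compound wells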
MBD2 DNA inh – MBD2-methylated oligo binding inhibition | TR-FRET, MBD2 binding to methylated oligonucleotide | 370,000 tested, 0.31% active | Q9UBB5 | inhibition, % at 4.4 µM | AID 686964; in the data active = inhibition above about 13%
Target sequence (Q9UBB5 whole entry, looked up): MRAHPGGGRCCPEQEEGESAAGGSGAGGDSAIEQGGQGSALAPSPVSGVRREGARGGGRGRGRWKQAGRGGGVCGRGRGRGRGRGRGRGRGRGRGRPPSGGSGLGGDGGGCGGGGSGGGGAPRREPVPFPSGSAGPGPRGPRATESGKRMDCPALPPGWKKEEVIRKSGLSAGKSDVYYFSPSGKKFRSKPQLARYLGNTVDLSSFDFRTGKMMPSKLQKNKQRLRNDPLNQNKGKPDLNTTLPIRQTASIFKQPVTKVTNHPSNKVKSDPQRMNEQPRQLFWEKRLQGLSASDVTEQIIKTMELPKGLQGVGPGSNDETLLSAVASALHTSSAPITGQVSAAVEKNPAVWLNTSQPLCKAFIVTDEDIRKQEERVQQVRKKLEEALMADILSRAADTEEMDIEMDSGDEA
PG9 binder – binds the HIV-1 gp120 antibody PG9 | TR-FRET gp120-PG9 antibody binding | inhibition, % at 6.7 µM | 360,000 tested, 0.43% active; in the data active = inhibition above about 8.5%
rCAG binder – molecules binding r(CAG) RNA repeats | 370,000 tested, 1.3% active | AID 651821 | r(CAG) RNA repeat, TO-PRO-1 dye displacement fluorescence | inhibition, % at 3 µM;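 active = inhibition above the plate cutoff, the mean of all test compounds on that plate plus 3 SD, cut at about 35% in these data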;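 also: 0% = DMSO alone and 100% = 100 µM mitoxantrone as full dye displacement; higher means more dye released from RNA so lower well fluorescence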
rCAG bind conf – r(CAG) RNA repeat binding, confirmation. shares compounds with rCAG binder. AID 652065. 4,300 tested, 70% active. TO-PRO-1 dye displacement fluorescence. inhibition, % at 3 µM;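 active = inhibition above a per-plate cutoff, the mean inhibition of sample wells plus 3 SD, cut at about 35% in these data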;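 also: loss of TO-PRO-1 fluorescence as compound displaces dye from 1x1 AA loop RNA; 0% = DMSO only wells and 100% = 100 µM mitoxantrone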
DNA CAG counter – counter-screen for rCAG RNA binders: DNA CAG dye complex inhibitors | d(CAG) DNA oligo TO-PRO-1 dye displacement, fluorescence | inhibition, % at 3 µM | 4,300 tested, 94% active | shares compounds with rCAG binder;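 active = inhibition above its plate's cutoff, the mean test-well inhibition plus 3 SD, cut at about 4.8% in these data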;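 also: 0% = DNA dye mix with DMSO and 100% = 100 µM mitoxantrone; hits displace the dye from DNA and so lower well fluorescence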
dCAG dye DR – counter-screen for rCAG binders: inhibitors of DNA CAG TO-PRO-1 complex; shares compounds with rCAG binder; 250 tested, 20% active; DNA CAG/GTC duplex TO-PRO-1 dye displacement fluorescence; AID 686960; IC50, µM; in the data active = IC50 below about 10 µM
* = called active by the depositor; i = inactive; / = not tested or not shown. Sampled rows, rich in hits. Any-hit rate of the full collection: about 3.5%.

SMILES	DNMT1 block	UHRF1 MBD2 ctr	LEDGF integ inh	MBD2 DNA inh	PG9 binder	rCAG binder	rCAG bind conf	DNA CAG counter	others
O=C(CC1SC(=O)N(c2ccccc2)C1=O)Nc1ccc(Cl)cc1 (configuration not stated)	1	0	-5	2	1	43*	8	6.6*
COc1ccc(Br)c2oc(S)cc(=O)c12	3	-4	-2	-2	0	41*	25	7.6*
O=C(O)c1cccc(NC(=O)c2ccc(COc3ccc(Cl)cc3)cc2)c1	2	3	0	2	-1	47*	54*	16*
Nn1c(SCC(=O)Nc2cccnc2Cl)nnc1-c1ccccc1	0	/	/	/	/	/	/	/
O=C(O)C1CCCN1c1nc(-c2ccc(Cl)c(Cl)c2)cc(C(F)(F)F)n1 (configuration not stated)	-1	1	6	-5	-1	44*	43*	12*	dCAG dye DR=>30
CCc1nnc(NS(=O)(=O)c2ccc(NC(=O)/C=C/c3ccccc3Cl)cc2)s1	-9	3	-7	1	1	86*	82*	54*
N#CCCN(C(=O)COC(=O)c1cccc(S(=O)(=O)Nc2ccc([N+](=O)[O-])cc2)c1)c1ccccc1	1	-3	1	-6	2	77*	77*	35*
CCN(CC)S(=O)(=O)c1cccc(-c2n[nH]c(=S)n2/N=C/c2ccc(OC(F)F)cc2)c1	-1	-1	-3	-3	0	78*	64*	22*
COC(=O)N/N=C\c1c(C)nn(-c2ccccc2)c1Cl	3	-3	-1	-3	0	-2	/	/
CCCCCCCCN1C(=O)[C@@H](CC(=O)N2CCN(C(=O)OCC)CC2)C[C@@]2(C(=O)OC)C1=C[C@H](COCc1ccccc1)O[C@@H]2C	/	0	-2	-2	/	6	/	/
CC(C(=O)N1CCCC1)N(C)CC(=O)Nc1cccc(F)c1 (configuration not stated)	6	-2	-1	1	2	0	/	/
CCOc1ccc(S(=O)(=O)N(C(=O)c2ccco2)c2cc3sc(=O)oc3c3ccccc23)cc1	-9	6	-1	4	1	78*	48*	26*
O=c1[nH][nH]c(=O)c2nc(Nc3ccccc3)ncc12	3	-5	-2	0	-1	3	/	/
O=C(Nc1cc(Cl)ccc1O)C1CC(c2ccccc2Cl)=NO1 (configuration not stated)	3	-1	1	6	1	14	/	/
O=S1(=O)CC(N2CCC(Cc3ccccc3)CC2)CN1CCc1ccccc1 (configuration not stated)	2	-2	-9	-6	-1	-2	/	/
Cc1ccnc(NS(=O)(=O)c2ccc(NC(=O)c3cc(-c4ccc(Br)cc4)nc4ccccc34)cc2)n1	0	1	0	3	-1	39*	72*	33*	dCAG dye DR=i
Cn1cccc1C(NC(=O)c1ccccc1)C(Cl)(Cl)Cl (configuration not stated)	-1	13	0	-3	0	-4	/	/
COc1cccc2sc(Nc3nnc(-c4ccccc4Cl)o3)nc12	0	-3	5	0	1	46*	44*	14*
CCCCc1ccc(S(=O)(=O)NC(=O)C2(C)CCN2C(=O)CCc2cccs2)cc1 (configuration not stated)	-1	14	-1	3	-2	44*	36*	9.9*
COC(=O)CNC(=O)CSc1nc2c(sc(=S)n2-c2ccccc2)c(=O)[nH]1	-1	1	0	-7	-2	9	/	/
Cc1ccc(-c2nc3ncccn3c2NC(=O)Nc2ccc(F)cc2)cc1	/	-1	8	-8	/	5	/	/
Brc1ccc(N/N=C(/N=Nc2nn[nH]n2)c2ccccc2)cc1	-28	3	2	3	-2	95*	92*	67*
COC(=O)c1sc(N2C(=O)C(O)=C(C(=O)c3ccc(C)o3)C2c2ccc([N+](=O)[O-])cc2)nc1C (configuration not stated)	-6	-2	0	-2	-1	66*	68*	28*	dCAG dye DR=3.3*
Cc1c(CC(=O)O)c(=O)oc2cc(OCc3ccc(Br)cc3)ccc12	-4	0	5	-1	0	40*	47*	9.7*	dCAG dye DR=>30
CCc1nnc(NS(=O)(=O)c2ccc(NC(=S)NC(=O)c3ccccc3)cc2)s1	8	16	-1	4	0	65*	51*	18*
SMILES	DNMT1 block	UHRF1 MBD2 ctr	LEDGF integ inh	MBD2 DNA inh	PG9 binder	rCAG binder	rCAG bind conf	DNA CAG counter	others
Cc1noc(NS(=O)(=O)c2ccc(NC(=O)c3ccc(OC(C)C)cc3)cc2)c1C	0	-1	-1	1	0	44*	26	4
Cc1ccc(S(=O)(=O)N2CCCC2C(c2ccccc2O)c2cn(C)c3ccccc23)cc1 (configuration not stated)	/	-1	-2	4	/	7	/	/
O=C(O)c1cc(-c2c[nH]c3ccccc23)nc2cc3ccccc3cc12	-33	4	7	-2	0	54*	35*	13*
Cc1ccc(Cc2c(-c3ccc(F)cc3)nc3cc(C)ccn23)cc1	15	20	1	10	0	-1	/	/
O=C(Nc1nc(-c2ccccc2)cs1)c1ccccc1NS(=O)(=O)c1ccc(F)cc1	-30	-2	5	-5	-4	89*	89*	70*
Cc1c(CCC(=O)O)c(=O)oc2cc(OCc3cccc(F)c3)ccc12	0	-3	1	-5	5	20	/	/
CN(C)c1cccc(F)c1C(=O)NC(=O)Nc1ccc(Cl)cc1	-2	0	0	2	-1	1	/	/
O=C(Nc1cccc(NC(=O)c2ccc(Br)o2)c1)c1ccccc1	0	8	3	-2	-2	-1	/	/
O=C1CCCC2=C1C(c1cn(-c3ccccc3)nc1-c1cccs1)c1c([nH]c(=O)[nH]c1=O)N2 (configuration not stated)	-37	-1	1	-7	1	39*	27	15*
Cc1ccc(/C=N/Nc2cccc(C(=O)O)c2)s1	3	2	8	-2	-10	36*	19	4.8*
CC(=O)C1=C(C)N(Cc2ccc(F)cc2)C(=S)NC1c1ccc(Cl)cc1 (configuration not stated)	/	-1	-3	1	-1	2	/	/
OC[C@H]1O[C@@H](c2nc(-c3ccc4c(c3)CCO4)no2)[C@H](O)[C@@H](O)[C@H]1O	5	-1	1	2	-1	1	/	/
Cc1cc2oc(=O)c3c(c2cc1OC(=O)c1ccco1)CCCC3	4	-2	-2	-4	-1	1	/	/

Assay outcomes deposited in PubChem by several laboratories.
